# Assay outcomes: PubChem, National Center for Advancing Translational Sciences (NCATS)
# SMN2 splice enh: enhancers of SMN2 splice variant expression; HEK293 SMN2-luciferase splicing reporter, luminescence, 30-36 h; Potency, µM (series often up to 46.1 µM), without a hit: at the highest dose activity change, positive = activation, most hits filed as activators; 210,000 tested, 2.8% active; AID 1458; further: % of control where 0% means no effect; nearly all actives have a fitted effect of over 55% in size
#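 HEK293 cells carry an SMN2 […]–luciferase reporter in which exon 7 inclusion puts luciferase in frame. Cells were plated 10-12 h before compound addition, then incubated 30-36 h at 37C. ONE-Glo luminescence was read; sodium butyrate at 4.5 mM final served as control.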
# FLuc modulator: firefly luciferase modulation, counter-screen for miR-21 project | P08659 | purified FLuc, Km substrates, luminescence inhibition | Potency, µM (series often up to 57.5 µM), inactives show top-dose activity change, negative = inhibition, most hits filed as inhibitors | 360,000 tested, 6.9% active;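 further: plate controls were vehicle for no effect and reference inhibitor for full effect; nearly all actives have a fitted effect of over 55% in size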
# Target sequence (P08659 whole entry, looked up): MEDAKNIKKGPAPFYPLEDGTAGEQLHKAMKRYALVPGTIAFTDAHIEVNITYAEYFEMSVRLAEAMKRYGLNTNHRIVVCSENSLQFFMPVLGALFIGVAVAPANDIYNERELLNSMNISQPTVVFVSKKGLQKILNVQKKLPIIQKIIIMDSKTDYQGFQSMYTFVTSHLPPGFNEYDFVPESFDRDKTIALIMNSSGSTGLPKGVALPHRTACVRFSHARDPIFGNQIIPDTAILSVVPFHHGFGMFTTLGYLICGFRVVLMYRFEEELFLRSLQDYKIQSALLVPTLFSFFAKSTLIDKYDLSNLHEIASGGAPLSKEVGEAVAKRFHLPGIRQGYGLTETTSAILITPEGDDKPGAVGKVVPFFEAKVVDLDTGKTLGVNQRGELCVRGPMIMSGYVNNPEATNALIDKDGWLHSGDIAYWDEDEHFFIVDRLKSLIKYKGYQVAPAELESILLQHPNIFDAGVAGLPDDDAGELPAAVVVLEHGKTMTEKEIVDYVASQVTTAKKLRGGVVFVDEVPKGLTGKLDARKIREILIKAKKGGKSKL
#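 Purified P. pyralis luciferase (10nM final) with 10uM D-luciferin and 10uM ATP (Km levels) in 50mM Tris acetate pH 7.5, 10mM Mg acetate, 0.01% Tween-20, 0.05% BSA; qHTS 6-point titration, ~60 µM downward; luminescence read.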
# Rab9 promoter act: activators of Rab9 promoter. Huh7 Rab9 promoter-luciferase reporter, luminescence, 24 h. Potency, µM (series often up to 9.22 µM), for inactives: top-dose activation, negative = inhibition, usual class: activators. 320,000 tested, 2.8% active. AID 485297; further: % of control where 0% means no effect; nearly all actives have a fitted effect of over 60% in size
#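 Luminescence read-out: Huh7 cells stably expressing Rab9-luciferase, treated 24 h with compound at 37 °C, then lysed with luciferase reagent for 10 min at ambient before reading.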
# ELG1 repair inh: ELG1-dependent DNA repair inhibition; HEK293T ELG1-luciferase reporter, luminescence, 16 h; DNA damage induced by 5-fluorouridine; Potency, µM (doses to about 46.1 µM), for inactives: at the top dose activity change, negative = inhibition, most hits filed as inhibitors; 330,000 tested, 2.3% active; further: on the % scale 0 is the no-effect control and ±100 the full control effect; nearly all actives have a fitted effect of over 55% in size
#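 HEK293T cells expressing luciferase-tagged ELG1 (2,000/well) received 5-Fluorouridine plus compound or DMSO for 16 hr at 37 °C. Luciferase was read by ONE-Glo luminescence after 30 min at room temperature.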
# ELG1 genotoxic: inducers of genotoxicity in HEK293T ELG1-luciferase cells. HEK293T ELG1-luciferase reporter, luminescence, 16 h. Potency, µM (doses to about 46 µM), inactives show at the highest dose activity change, positive = activation, usual class: activators. 330,000 tested, 1.3% active. AID 504466; further: % of control where 0% means no effect; nearly all actives have a fitted effect of over 60% in size
#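 Genotoxic stress is detected as increased luminescence from luciferase-tagged ELG1 in HEK293T cells, measured with ONE-Glo after a 16 hr treatment at 37 °C.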
# NPC1 prom act: activates the NPC1 promoter; 320,000 tested, 2.4% active; Huh7 NPC1 promoter luciferase reporter, 24 h; Potency, µM (titrated, usually from 9.22 µM), without a hit: top-dose activation, actives largely listed as activators; further: % of control where 0% means no effect; nearly all actives have a fitted effect of over 60% in size
#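 Quantitative HTS used a cell-based reporter: Huh7 cells stably bearing the NPC1 promoter upstream of luciferase were treated with compounds for 24 h, and promoter activation was read as luminescence.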
# * hit, by the source's call; ? = inconclusive; nt = no result given; [ ] = another dose, or the depositor's remark. In the library only some 9.3% were active in any assay of this set; here they are far more common. The call rests on the fitted dose curve; in most records, active means well fitted curve in the direction sought with a large enough effect; inconclusive means small, poorly fitted or top-dose-only effect, or another doubt; inactive means no such curve, though single readings can be large; an effect the other way counts as inactive or inconclusive. Potency means the concentration at half of the fitted maximal effect.
SMILES,SMN2 splice enh,FLuc modulator,Rab9 promoter act,ELG1 repair inh,ELG1 genotoxic,NPC1 prom act
Cc1ccc(NC(=O)CSc2ncccc2C(=O)Oc2cccc([N+](=O)[O-])c2)cc1Cl,11µM*,?,?,?,23µM*,4.5µM*
C=CCN1C(=O)C(=O)N(Cc2nc3ccccc3s2)C1=O,nt,8.5µM*,21%,?,?,-31%
Cc1ccc(-n2nc3ccc(N)cc3n2)cc1,3.2µM*,0.54µM*,0.5µM*,?,1.4µM*,?
CCCCOC(=O)c1ccc(OC(=O)c2cccnc2)cc1,4%,?,-1%,?,9%,1%
Cn1c(=O)n(C)c2cc(CNCc3ccccc3)ccc21,nt,-2%,nt,nt,nt,nt
Cc1ccc(C(=O)OCC(=O)c2cc(C)n(CC3CCCO3)c2C)cc1 (centres undefined),-2%,4.3µM*,2.2µM*,?,?,2.2µM*
COc1ccc(/C=N/NC(=O)c2nonc2C)cc1,?,1.9µM*,?,?,?,18%
Cc1ccc2nc(-c3c[nH]c4ccccc34)c(Nc3ccc(F)cc3)n2c1,14µM*,6%,nt,nt,nt,nt
Cc1ccccc1N=C1NC(=O)/C(=C/c2cccn2C)S1,nt,?,-6%,?,0%,-1%
COc1cccc(-c2cc(C(F)(F)F)n3ncc(C(=O)N4CCc5ccccc5C4)c3n2)c1,-1%,2%,-10%,21µM*,-7%,-12%
COc1ccc(S(=O)(=O)Cc2ccc(C(=O)N3CCN(c4cccc(C)c4C)CC3)o2)cc1,-51%,-1%,-12%,16µM*,-44%,-19%
O=c1[nH][nH]c(=O)c2c(NS(=O)(=O)c3ccccc3)cccc12,25%,19µM*,29%,?,?,26%
Cc1c(Cl)cccc1Nc1ncccc1C(=O)O,nt,?,-1%,17%,4%,5%
CN(CC(=O)Nc1ccccc1Br)C(=O)CNC(=O)c1ccco1,nt,-2%,-3%,10%,3%,0%
COc1ccc(NC(=O)CSc2nnc3c4c(nc(-c5ccccc5)n23)CC(C)(C)OC4)cc1,4%,-2%,-5%,18µM*,0%,-7%
Cc1ccc(N/N=C2\CC(=O)c3ccccc32)cc1Cl,nt,9.5µM*,16%,18%,?,2%
CCCCn1nc2cc(C(=O)NCCc3cccs3)ccc2c1OCC,9%,-15%,21%,11%,5%,?
Cc1ccc(/C(N)=N/OC(=O)C23CC4CC(CC(C4)C2)C3)cc1,-15%,9.5µM*,?,?,4%,24%
c1ccc(CC2CCN(c3nnnn3-c3ccccc3)CC2)cc1,-67%,5%,0%,-5%,12%,1%
C=CCn1c(Cc2ccccc2)nc2c(cnn2-c2ccccc2)c1=O,nt,-11%,-9%,21µM*,-8%,-1%
COc1cccc(-c2nc(-c3ccc(NC(=O)Cc4ccccc4OC)cc3)no2)c1,15%,?,-6%,?,-18%,0%
CN(CC(=O)Nc1ccccc1Br)C(=O)CN1CCN(Cc2cccc(Cl)c2)CC1,nt,nt,nt,18µM*,-8%,nt
CC(C)Cc1nc2oc3c(N4CCN(CCO)CC4)ncnc3c2c2c1CCCC2,-12%,-5%,-10%,?,-10%,-3%
Cc1cc(NCCCn2ccnc2)n2nc(C)c(-c3ccccc3)c2n1,9%,9.5µM*,?,?,16%,29%
CC(C)c1ccc2oc(-c3ccc(N)cc3)nc2c1,nt,0.19µM*,0.56µM*,?,?,0.56µM*
SMILES,SMN2 splice enh,FLuc modulator,Rab9 promoter act,ELG1 repair inh,ELG1 genotoxic,NPC1 prom act
O=C(CSc1ncccn1)Nc1ccc2c(c1)OCO2,nt,nt,nt,?,8%,nt
O=C(NC1CCCCCC1)c1cccnc1Sc1ccccc1,-2%,4%,-3%,3%,0%,-1%
CC(=O)Nc1ccc(NC(=S)Nc2ccc(F)cc2)cc1,12%,-1%,14%,0%,-4%,-5%
CCc1ccc(C(=O)NNC(=S)Nc2ccc(S(N)(=O)=O)cc2)s1,nt,17µM*,-1%,16%,4%,-2%
CCOC(=O)c1sc(-c2ccc(OC)cc2)cc1N,nt,?,1.3µM*,?,?,2.2µM*
COc1cccc(C2=NOC(C(=O)Nc3cc(C)nn3-c3ccccc3)C2)c1OC (centres undefined),-68%,-10%,-4%,23µM*,-2%,-8%
Cc1ccccc1C(=O)Nc1ccc(C(=O)O)cc1NC(=O)c1ccccc1C,nt,-2%,2%,-6%,0%,3%
O=c1c2ccccc2nnn1CSc1nc2ccccc2[nH]1,25µM*,15µM*,2.8µM*,?,?,3.5µM*
Cc1ccc(NC(=O)CSc2nc(-c3ccco3)nc3cc(=O)[nH]n23)c(Cl)c1,nt,-8%,-4%,?,1%,0%
O=C1C2C3CCC(C3NCc3ccccc3)C2C(=O)N1Cc1ccccc1 (centres undefined),4%,1%,-2%,-11%,-14%,4%
COc1ccc(-c2cc(C(F)(F)F)nc(SCCC(=O)Nc3ccccc3F)n2)cc1,-6%,-1%,nt,nt,nt,nt
COc1ccc(-c2noc(-c3cc(-c4ccc(F)cc4)n[nH]3)n2)cc1,nt,4%,nt,nt,nt,nt
COc1ccc(C(=O)N2CCN(c3ccc(NC(=O)c4ccco4)cc3)CC2)cc1,nt,4%,1%,20%,-9%,7%
Cc1ccc(CSc2nc3cccnc3n2Cc2ccc(C(=O)NCCc3ccccc3)cc2)cc1,nt,0.48µM*,nt,nt,nt,nt
COc1ccc(N2CCN(C(=O)CC(C)S(=O)(=O)c3ccc4c(c3)NC(=O)CO4)CC2)cc1 (centres undefined),nt,3%,-7%,13µM*,-14%,-5%
Cc1ccc(-c2cn3nc(C)c(C)nc3n2)cc1,0.5µM*,0.67µM*,0.18µM*,?,?,?
CC(C)CNC(=O)c1cccc(NC(=O)CSc2ccc(Cl)cc2)c1,-3%,?,-1%,-13%,-7%,-1%
